± gives the standard deviation of the averaged measurements. The full ranking holds about 25,000 sequences; the median of “ln(normalized median fluorescence intensity)” is about 8.9, and the highest 2% start at about 10. Many of the other results were omitted from the sample, so the highest values are more common in it than they were.
The sequences below were run on PfAP2-LT AP2 domain (GST-tagged) (assay: gcPBM binding intensity (ln(normalized median fluorescence intensity)); higher = stronger DNA binding).
Method in brief: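 Probes on an Agilent 4 × 180k array were primer-extended, double-stranded and 36 bp long, taken from intergenic genomic regions, with negative controls added. GST-tagged P. falciparum DNA-binding domains from E. coli, about 25 μg on average, were applied to the array for 1 h in 1× PBS containing 1% milk, 0.2 mg/ml BSA, 0.5% salmon testes DNA and 0.03% Triton X-100. Binding intensity, obtained after Alexa488 anti-GST antibody detection and a 488 nm scan, is the highest Masliner-normalised natural-log median intensity across replicate spots of either probe orientation.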

Sequence	gcPBM binding intensity (ln)
GATAATTACGGACACACACACACACGCACAACTAAA [CACACA_site7254]	10.215 ± 0.0071
GATATGATTAACTTATGTTATTCTTGATGATTACGT [CACACA_negctrl_site354]	8.86 ± 0.38
AAAAAAAGATTATACACACACATATATAAACATACA [CACACA_site4553]	9.54 ± 0.3
AAATAAATACTAGGCACACACACATATATATATATA [CACACA_site2079]	10.1 ± 0.15
CAACAAAAGAAACACACACACACAAACACAAAAAAA [CACACA_site3389]	9.91 ± 0.16
CACCCACTAATAAACACACACATATATATATATATA [CACACA_site389]	10.3 ± 0.18
AATTAACCGAAACACACACACATATATATATATATA [CACACA_site3963]	10.24 ± 0.064
TACATTTTATGCATTTGTACACAAATAAATAAATAA [XGTACX_site2652]	8.49 ± 0.42
AAAATTGGTGAAAATGAAAATATGATTATATGTATA [XGTACX_negctrl_site505]	8.56 ± 0.53
AAAAAAATAAAAAATATATAAATAATTAATACATGT [GTGCAC_negctrl_site633]	8.62 ± 0.59
TCATTCATATGTTACACACACACACCCACATAAAAA [CACACA_site3245]	9.8 ± 0.23
TTTTAAATATGCAGATGTACATTATAATGTTTTATT [XGTACX_site2079]	8.87 ± 0.47
AATTAGCTCAAAGGTTGTACAAATATATTTTAATGG [XGTACX_site2352]	8.66 ± 0.48
AAAATATAGTAACACATACACACATATATATTTATA [CACACA_site2504]	9.19 ± 0.38
TATAAATAAAAACACACACACACATATATATATATA [CACACA_site2268]	10.2
GGAATAACCGGACACACACACACATATATATATATA [CACACA_site5874]	10.39 ± 0.057
GGTACATACAAACACACACACAAAAAAAAAAAAATA [CACACA_site1577]	9.65 ± 0.4
CACCCATAGAAACACACACACGCATAAAAAAAAAAA [CACACA_site1513]	9.56 ± 0.37
ATGAAAAAAAAAAAAAAAAAAAAAAAAAAAAAAATA [CACACA_negctrl_site1083]	8.37 ± 0.55
TTCCCATGTAATATTAAACACACACCCATATAACAC [CACACA_site7905]	9.505 ± 0.078
CATATACACGAACACACACACATATAAATAAATATA [CACACA_site6379]	9.74 ± 0.29
ATTCTTAAATGTGGTTGTACATATTATCACCTTTAA [XGTACX_site8188]	8.75 ± 0.42
TCAAACGGTTAAATATGTACATATATATATATATAT [XGTACX_site2339]	9.695 ± 0.0071

Sequence	gcPBM binding intensity (ln)
ATGTAATGAAACATTGCACACATATAATAATATAAT [CACACA_site8402]	9.31 ± 0.35
ATATATATATATATATGTACATATATTCGATTATTA [XGTACX_site557]	9.695 ± 0.035
TATATATATATATATACACACATACAGATATATATT [CACACA_site4629]	9.5 ± 0.38
CACAGACACCCATACACACACATACCCATATATATA [CACACA_site5023]	9.56 ± 0.34
CATATATACACATACACACACACACGGACACGCACA [CACACA_site6910]	10.07 ± 0.085
ATATTTATGGAATATACACACATGTATAATTACATA [CACACA_site7045]	8.83 ± 0.4
AATATAAATAAAAACACACACACACCGATATATATA [CACACA_site5283]	10.2 ± 0.11
TTTTTTTTTTTTTTTTTTTTTTTCTTTATTTTTTTT [CACACA_negctrl_site703]	8.16 ± 0.43
AAGCAAACATATTAATGTACACACACCCACACACAA [XGTACX_site5806]	9.95 ± 0.46
ACAAAATAAAGACACACACACAAACACAAAAAAATA [CACACA_site7568]	10.1 ± 0.38
GCCTTCCTTCTAAATGCACACGGAAAGTATAAATGT [CACACA_site8797]	9.04 ± 0.31
AAAAAAAACGAACACACACACAAATATGTAAAAATA [CACACA_site6673]	9.87 ± 0.28
AAATAACAAATTTTTAAAATGTATATATATATATAT [TGCATGCA_negctrl_site219]	9.51 ± 0.12
TTTATTTATTAATACACACACACACCCCCACAAAAT [CACACA_site240]	10.1 ± 0.22
ATAATTATATTTAGTGGTACTACTTTTGATAATTAG [XGTACX_site6562]	8.63 ± 0.42
ATAATATTGTGGTATACACACCTTACAAAAAGGTAC [CACACA_site5582]	8.96 ± 0.42
TATATACAGAAACACACACACACATATATATATATA [CACACA_site2247]	10.15 ± 0.057
CACGCGAACATACATACACACACATATATATATATG [CACACA_site7951]	9.69 ± 0.35
AAAAAAACATGAAACACACACAAATATATATATATA [CACACA_site1884]	9.53 ± 0.52
AGGGAATAATATTAATGTACATATATGAACTTGTTT [XGTACX_site6089]	8.93 ± 0.43
TATAATCATATATACACACACATATATATATATATA [CACACA_site2168]	9.805 ± 0.05
AACATAAGTAAGAATACATGCGGAAATTATATAGAA [TGCATGCA_site112]	9.03 ± 0.38
ATTTTTTTTTTTTTTTTGGGGGGGTATACTTTTAAA [CACACA_negctrl_site1020]	10.6 ± 0.2
